Our source for the growth inhibition values is PubChem BioAssay (NCI).

Several values for one entry are separate records, joined by “and”; a condition that tells them apart may be missing. Equal entries are not always repeated. Compounds without any hit were thinned out: in the full panel of roughly 79,000, 15% have a hit. Values without a mark were called inactive. Activity calls are given as the source filed them. Rule as the data show it: active = growth inhibition above about 70%; inactive = the rest.

One experiment can be described thus: NCI Yeast Anticancer Drug Screen. Data for the mec2-1 strain (AID 157). The following applies: S. cerevisiae mec2-1 strain, stronger effect = higher value; at 50.0 µM unless noted. The essentials: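 Growth inhibition is read against vehicle-treated controls after compound exposure of the mec2-1 yeast strain, which is defective in DNA damage repair or cell cycle control.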
On to `COc1cc2c(cc1OC)C(=O)/C(=C/c1cc(OC)c(OC)c(OC)c1)C2`, for which the growth inhibition was -35.5%.

Take `O=C1NN(C(=O)c2ccccc2)C(c2ccccc2[N+](=O)[O-])c2c1c1ccccc1n2C(=O)c1ccccc1` (stereo not given): the growth inhibition is 5.65%.

For `O=C(O)C1C2CC=CCC21` (stereo not given), the growth inhibition was 4.5%.

In the case of `Cc1cc(N(CCC#N)CCC#N)ccc1/C=C1/CN(N2C(=O)/C(=C/c3ccc(N(CCC#N)CCC#N)cc3C)N=C2c2ccccc2)C(c2ccccc2)=N1`, the growth inhibition was -25.4%.

On to `N#CC(C(=O)CCC(=O)C(C#N)c1ccccc1)c1ccccc1` (stereo not given), for which the growth inhibition is -14.8%.

`CCCC(C)C(C(=O)OCC)C(=O)OCC` (stereo not given): the growth inhibition was -14.5% and -5.6%.

Turning to `NNc1nc(NCc2ccco2)c2[nH]cnc2n1`, the growth inhibition was -7.95%.

In the case of `Cc1ccc(/C=C2\NC(=S)NC2=O)cc1`, the growth inhibition was -18.9%.

Consider `COc1ccc(-c2nnc(N)s2)cc1OC`, for which the growth inhibition is 2.7%.

For the compound `Cc1c2noc1CCCCCCCCCCC2`, the growth inhibition is 20%.

For the compound `O=C(Cc1ccccc1)N/N=C(/c1nc2ccc([N+](=O)[O-])cc2[nH]c1=O)C(O)c1ccccc1Cl` (stereo not given), the growth inhibition was 2.6%.

Turning to `CC(C)N1C(=O)NC2C1NC(=O)N2C(C)C` (stereo not given) (tested in a mixture with another compound), the growth inhibition was -5.2%.

In the case of `Cn1cnc2nc(Cl)nc(N)c21`, the growth inhibition is -4.15%.

On to `COc1cccc2c(SC)c(C)[nH]c12`, for which the growth inhibition is -0.4%.

As for `CCC(CC)C(O)C(C)C(C)O` (stereo not given), the growth inhibition is -8.8%.

Take `N#CC1(C(=O)c2ccccc2)C=Cc2ccccc2N1C(=O)c1ccccc1` (stereo not given): the growth inhibition was 16.4%.

As for `Cc1[nH]c(N)nc(=S)c1CCCNc1ccccc1`, the growth inhibition was 2.1%.

Turning to `CCCCCCCCCC(=O)N=C(C(N)=O)C(N)=O`, the growth inhibition was 18.3%.

As to `CCOC(=O)c1cnc2c(cnn2CC)c1NCC(C)C`, the growth inhibition is 21.8%.

With `O=C(O)c1ccccc1-c1ccccc1`, the growth inhibition is -36.1%.

With `O=c1c2ccc(Cl)cc2nc2nc(-c3ccccc3)c3cc(Cl)ccc3n12`, the growth inhibition was 31.2%.

Take `O=C(O)c1c(O)cc(=O)oc1-c1ccc(Cl)cc1`: the growth inhibition is 0.9%.

Take `CC(C)(C)SC(=S)SCC(=O)c1ccc(F)cc1`: the growth inhibition was -36.4%.

Regarding `COc1ccc(C2=C(c3ccccc3)C(=O)C3(c4ccccc4)CC23c2ccc(OC)cc2)cc1` (stereo not given), the growth inhibition was 17.6%.

Consider `Cc1nccn1C(/C(=N/O)c1ccccc1)c1ccccc1` (stereo not given), for which the growth inhibition was 10.4%.

Regarding `CN(C)CC(O)(C(=O)c1ccccc1)c1ccccc1` (stereo not given), the growth inhibition was -9.8%.

`N#CC1CCC[N-]C1.N#CC1CCC[N-]C1.[Cl][Pt+2][Cl]` (stereo not given): the growth inhibition was 4.75%.

Turning to `CCCCCCCCCCCCCCCCCCOc1ccccn1`, the growth inhibition is -32.1%.

In the case of `O=c1c2cc3c(=O)n4c(cc(-c5ccccc5)c5cc(Cl)ccc54)nc3cc2nc2cc(-c3ccccc3)c3cc(Cl)ccc3n12`, the growth inhibition is 5.55%.

Consider `COC(=O)CCC(C)C1CCC2(C)C3=C(C(=O)CC12C)C1(C)CCC(O)C(C)(C)C1=C(O)C3` (stereo not given), for which the growth inhibition was 74.2% (active).

Turning to `O=c1oc(=O)c2cc3c(=O)oc(=O)c3cc12`, the growth inhibition is 11.1%.

With `COc1cc2c(cc1OC)[C@H](c1cc(OC)c3c(c1)OCO3)[C@H]1C(=O)OCC1C2` (stereo not given in full), the growth inhibition is -0.1%.

For the compound `Nc1ccc(Cc2cc([N+](=O)[O-])cc([N+](=O)[O-])c2)cc1`, the growth inhibition was -1.75%.

Regarding `COC(=O)C(=O)C(C(=O)C=C(C)C)C(=O)C(=O)Nc1ccc(C)cc1C` (stereo not given), the growth inhibition is -17.5%.

Consider `O=C(O)C1CC(=O)N(Cc2ccccc2)C1` (stereo not given), for which the growth inhibition was 33.3%.

Consider `CC(C)(C)c1ccncc1`, for which the growth inhibition was 16.1%.

Regarding `CCSC1C(O)C(CO)OC1n1cnc2c(=S)nc[nH]c21` (stereo not given), the growth inhibition is -28.7%.

In the case of `C1CSCCSS[C@@H]2CCCCC2SC1` (stereo not given in full), the growth inhibition is -25.1%.

As to `Cc1cc(N)c(N)cc1C`, the growth inhibition was 4.15%.

In the case of `O=C(O)C1Cc2c([nH]c3ccccc23)CN1` (stereo not given), the growth inhibition is -10.9%.

The nature of a further experiment: NCI Yeast Anticancer Drug Screen. Data for the sgs1 mgt1 strain (AID 161).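 Also: 0% = growth of cultures given vehicle only.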 As to conditions: S. cerevisiae sgs1 mgt1 strain, stronger effect = higher value; at 50.0 µM unless noted. The essentials:
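This yeast growth screen uses a strain with defined DNA-repair lesions; compound-treated growth is compared with vehicle-treated growth.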
`COc1cc2c(cc1OC)C(=O)/C(=C/c1cc(OC)c(OC)c(OC)c1)C2`: the growth inhibition was -69.8%.

Take `O=C1NN(C(=O)c2ccccc2)C(c2ccccc2[N+](=O)[O-])c2c1c1ccccc1n2C(=O)c1ccccc1` (stereo not given): the growth inhibition is 5.2%.

For `O=C(O)C1C2CC=CCC21` (stereo not given), the growth inhibition is 11.8%.

With `Cc1cc(N(CCC#N)CCC#N)ccc1/C=C1/CN(N2C(=O)/C(=C/c3ccc(N(CCC#N)CCC#N)cc3C)N=C2c2ccccc2)C(c2ccccc2)=N1`, the growth inhibition was -22.6%.

Take `N#CC(C(=O)CCC(=O)C(C#N)c1ccccc1)c1ccccc1` (stereo not given): the growth inhibition is 1.2%.

On to `CCCC(C)C(C(=O)OCC)C(=O)OCC` (stereo not given), for which the growth inhibition is -9.85% and 10.9%.

Take `NNc1nc(NCc2ccco2)c2[nH]cnc2n1`: the growth inhibition is 1.5%.

For the compound `Cc1ccc(/C=C2\NC(=S)NC2=O)cc1`, the growth inhibition is -1.9%.

`COc1ccc(-c2nnc(N)s2)cc1OC`: the growth inhibition was 2.8%.

Turning to `Cc1c2noc1CCCCCCCCCCC2`, the growth inhibition is 3.6%.

Regarding `O=C(Cc1ccccc1)N/N=C(/c1nc2ccc([N+](=O)[O-])cc2[nH]c1=O)C(O)c1ccccc1Cl` (stereo not given), the growth inhibition was 6.8%.

For `CC(C)N1C(=O)NC2C1NC(=O)N2C(C)C` (stereo not given) (tested in a mixture with another compound), the growth inhibition was -1.15%.

With `Cn1cnc2nc(Cl)nc(N)c21`, the growth inhibition was 6.05%.

`COc1cccc2c(SC)c(C)[nH]c12`: the growth inhibition was 18.8%.

As to `CCC(CC)C(O)C(C)C(C)O` (stereo not given), the growth inhibition is -10.6%.

Consider `N#CC1(C(=O)c2ccccc2)C=Cc2ccccc2N1C(=O)c1ccccc1` (stereo not given), for which the growth inhibition is -0.85%.

In the case of `Cc1[nH]c(N)nc(=S)c1CCCNc1ccccc1`, the growth inhibition was 6.8%.

With `CCCCCCCCCC(=O)N=C(C(N)=O)C(N)=O`, the growth inhibition is 38.5%.

On to `CCOC(=O)c1cnc2c(cnn2CC)c1NCC(C)C`, for which the growth inhibition was 18.6%.

Turning to `O=C(O)c1ccccc1-c1ccccc1`, the growth inhibition was -12.4%.

As to `O=c1c2ccc(Cl)cc2nc2nc(-c3ccccc3)c3cc(Cl)ccc3n12`, the growth inhibition was 37.4%.

On to `O=C(O)c1c(O)cc(=O)oc1-c1ccc(Cl)cc1`, for which the growth inhibition is 3.75%.

On to `CC(C)(C)SC(=S)SCC(=O)c1ccc(F)cc1`, for which the growth inhibition is 8.65%.

As for `COc1ccc(C2=C(c3ccccc3)C(=O)C3(c4ccccc4)CC23c2ccc(OC)cc2)cc1` (stereo not given), the growth inhibition is 15.5%.

On to `Cc1nccn1C(/C(=N/O)c1ccccc1)c1ccccc1` (stereo not given), for which the growth inhibition was -0.5%.

Consider `CN(C)CC(O)(C(=O)c1ccccc1)c1ccccc1` (stereo not given), for which the growth inhibition is -13.5%.

Turning to `N#CC1CCC[N-]C1.N#CC1CCC[N-]C1.[Cl][Pt+2][Cl]` (stereo not given), the growth inhibition was 32.4%.

As to `CCCCCCCCCCCCCCCCCCOc1ccccn1`, the growth inhibition is -9.75%.

In the case of `O=c1c2cc3c(=O)n4c(cc(-c5ccccc5)c5cc(Cl)ccc54)nc3cc2nc2cc(-c3ccccc3)c3cc(Cl)ccc3n12`, the growth inhibition was 18.9%.

With `COC(=O)CCC(C)C1CCC2(C)C3=C(C(=O)CC12C)C1(C)CCC(O)C(C)(C)C1=C(O)C3` (stereo not given), the growth inhibition is 77.6% (active).

For the compound `O=c1oc(=O)c2cc3c(=O)oc(=O)c3cc12`, the growth inhibition is -6.75%.

As to `COc1cc2c(cc1OC)[C@H](c1cc(OC)c3c(c1)OCO3)[C@H]1C(=O)OCC1C2` (stereo not given in full), the growth inhibition is 0.2%.

On to `Nc1ccc(Cc2cc([N+](=O)[O-])cc([N+](=O)[O-])c2)cc1`, for which the growth inhibition was 11.4%.

As to `COC(=O)C(=O)C(C(=O)C=C(C)C)C(=O)C(=O)Nc1ccc(C)cc1C` (stereo not given), the growth inhibition is -3.55%.

`O=C(O)C1CC(=O)N(Cc2ccccc2)C1` (stereo not given): the growth inhibition was 34.6%.

For `CC(C)(C)c1ccncc1`, the growth inhibition was -16.4%.

Consider `CCSC1C(O)C(CO)OC1n1cnc2c(=S)nc[nH]c21` (stereo not given), for which the growth inhibition is -2%.

For the compound `C1CSCCSS[C@@H]2CCCCC2SC1` (stereo not given in full), the growth inhibition was -0.55%.

As to `Cc1cc(N)c(N)cc1C`, the growth inhibition was 52.2%.

`O=C(O)C1Cc2c([nH]c3ccccc23)CN1` (stereo not given): the growth inhibition was 11.6%.
